Laboratory results: PubChem BioAssay (Tox21)
Activity calls are given as the source filed them. A call without a number means that no potency is given here. Calls come from the whole dose curve.

Experiment: qHTS assay to identify small molecule agonists of the sonic hedgehog signaling (Shh) pathway (AID 1259368);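 note: NIH/3T3-derived 3T3Gli1-Luc cells carrying a stable Gli1-driven firefly luciferase reporter; nearly all actives have a fitted effect of over 15% in size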
Details: NIH/3T3 Gli1-Luc reporter, luciferase, 24 h; series mostly up to 92.4 µM
Text: National Center for Advancing Translational Sciences [NCATS]
NIH Chemical Genomics Center [NCGC]
U.S. Environmental Protection Agency [EPA]
National Institutes of Environmental Health Sciences [NIEHS]
National Toxicology Program [NTP]
The sonic hedgehog (Shh) pathway is essential for normal embryonic development. Dysregulation of the Shh pathway can cause severe developmental defects in organs. Therefore chemicals that interfere with the pathway are potential developmental toxicants. A cell line designated 3T3Gli1-Luc (DMB/OARSA/CFSAN/FDA, Laurel, MD), a NIH/3T3 derived clone containing stably integrated Gli1-Luc reporter is used to detect chemical interference of the Shh pathway, by changes in the expression of the firefly Luc gene under the control of the Gli1 transcriptional response element. This cell line was used to screen Tox21 libraries for identifying and prioritizing the potential developmental toxicants that interfere Shh pathway.
3T3 Gli1-Luc cells were dispensed at 2,000 per well in 5uL of culture medium into white solid bottom 1536-well plates (Greiner Bio-One, Monroe, NC) using a Multidrop Combi (Thermo Scientific, Waltham, MA) dispenser. The assay plates were incubated at 37 C and 5% CO2 for 4hr, and then 23nL of compounds dissolved in DMSO and positive control were transferred using a Pintool station (Wako, San Diego, CA). The assay plates were incubated at 37C and 5% CO2 for 24hr. For luciferase read, 4uL of Amplite Luciferase reporter gene assay reagent (AAT Bioquest, Inc. Sunnyvale, CA) was added to each well of the assay plates using Flying Reagent Dispenser (FRD, Aurora Discovery, San Diego, CA) and incubated at room temperature for 30min. The luminescence signal was measured using a ViewLux plate reader (Perkin Elmer, Shelton, CT).
With `CC(C)=CCOc1c2occc2cc2ccc(=O)oc12` the Potency was “inactive”. In the case of `C=CC(=O)OC(C)(C)C`, the Potency is reported as “inactive”. In the case of `Cl/C=C\C[N+]12CN3CN(CN(C3)C1)C2`, the Potency is reported as “inactive”. For `Cn1sc(Cl)cc1=O`, the Potency was “inactive”. For `CCCCN(N=O)C(=N)N[N+](=O)[O-]`, the Potency was “inactive”. With `CCC(Cl)CCl` (stereo not given) the Potency was “inactive”. For `Cc1cc(=O)[nH]o1`, the Potency was “inactive”. In the case of `CCCCCC[N+](=O)[O-]`, the Potency is reported as “inactive”. In the case of `NCC(CC(=O)O)c1ccc(Cl)cc1` (stereo not given), the activity change is reported as -1.29% [at 0.349 µM, stronger effect = higher value] (inactive). For `C[N+](C)(C)CCCl`, the Potency was “inactive”. For `COc1c(C(C)(C)C)cc([N+](=O)[O-])c(C)c1[N+](=O)[O-]`, the Potency was “inactive”. In the case of `CCCCC(CC)COP(=O)(Oc1ccccc1)Oc1ccccc1` (stereo not given), the Potency is reported as “inactive”. In the case of `O=C(CBr)c1ccccc1`, the Potency is reported as “inactive”. In the case of `COc1cc(CC(C)N)cc2c1OCO2` (stereo not given), the Potency is reported as “inactive”. In the case of `CC(=O)c1cc2c(cc1C)C(C)(C)C(C)CC2(C)C` (stereo not given), the Potency is reported as “inactive”. For `COP(=S)(OC)Oc1ccc([N+](=O)[O-])cc1Cl`, the Potency was “inactive”. In the case of `CCOP(=S)(OCC)Oc1cc(Cl)c(Br)cc1Cl`, the Potency is reported as “inactive”. For `OCCCBr`, the Potency was “inactive”. In the case of `COP(=S)(Oc1cc(Cl)c(Br)cc1Cl)c1ccccc1` (stereo not given), the Potency is reported as “inactive”. With `Clc1cc(C(Cl)(Cl)Cl)cnc1Cl` the Potency was “inactive”. With `CC(C)(C)C(O)C(Oc1ccc(Cl)cc1)n1cncn1` (stereo not given) the Potency was “inactive”. For `Brc1ccc(Oc2ccccc2)cc1`, the Potency was “inactive”. With `Nc1nc(=S)[nH][nH]1` the Potency was “inactive”. With `O=NN1CCCCCC1` the Potency was “inactive”. In the case of `O=C=Nc1ccc(Cl)cc1`, the Potency is reported as “inactive”. For `COc1nn(C(=O)NS(=O)(=O)c2ccccc2OC(F)(F)F)c(=O)n1C`, the Potency was “inactive”. For `NS(=O)(=O)C(F)(F)C(F)(F)C(F)(F)C(F)(F)C(F)(F)C(F)(F)C(F)(F)C(F)(F)F`, the Potency was “inactive”. For `CC(Cl)C(C)Cl` (stereo not given), the Potency was “inactive”. In the case of `CCCCC(O)(Cn1cncn1)c1ccc(Cl)cc1Cl` (stereo not given), the Potency is reported as “inactive”. In the case of `O=C(N[C@H](c1ccccc1)[C@@H]1CN2CCC1CC2)c1c(Cl)ccc(C(F)(F)F)c1Cl`, the Potency is reported as “inactive”. With `OC(c1ccc(Cl)cc1)(c1ccc(Cl)cc1)c1cccnc1` the Potency was “inactive”. With `CCCN(CC1CC1)c1c([N+](=O)[O-])cc(C(F)(F)F)cc1[N+](=O)[O-]` the Potency was “inactive”. With `CCc1ccc(C(=O)NN(C(=O)c2cc(C)cc(C)c2)C(C)(C)C)cc1` the Potency was “inactive”. With `CC[C@H]1C[C@H]2[C@@H]3CCC4=CC(=O)CC[C@@H]4[C@H]3CC[C@]2(C)[C@H]1O` the Potency was “inactive”. In the case of `CNP(=O)(OC)Oc1ccc(C(C)(C)C)cc1Cl` (stereo not given), the Potency is reported as “inactive”. In the case of `C/C=C/C=O`, the Potency is reported as “inactive”. In the case of `CN1[C@@H]2CC[C@H]1CC(OC(=O)c1cc(Cl)cc(Cl)c1)C2` (stereo not given in full), the Potency is reported as “inactive”. For `ClC=C(Cl)Cl`, the Potency was “inactive”. For `Clc1ccc(C2(Cn3cncn3)CC(Br)CO2)c(Cl)c1` (stereo not given), the Potency was “inactive”. For `C=CCOC(C)=O`, the Potency was “inactive”.
